Source: PubChem BioAssay
RXFP1 agonist = qHTS Assay for Agonists of the Relaxin Receptor RXFP1 | 370,000 compounds, 0.3% hits | Relaxin receptor 1 (Homo sapiens), Q9HBX9 | AID 2676, 2010 | Potency, µM (series often up to 57.5 µM), inactives show at the top dose activation, usual class: activators | HEK293T-RXFP1 cAMP TR-FRET, 30 min; response scale: percent of porcine relaxin response, buffer zero; active = well fitted activation curve with a large enough effect; inconclusive = small, poorly fitted or top-dose-only effect; note: potency is the fitted concentration of half-maximal effect; % is set by controls: 0 for no effect and ±100 for the full control effect; nearly all actives have a fitted effect of over 60% in size
Target sequence (Q9HBX9 whole entry, looked up): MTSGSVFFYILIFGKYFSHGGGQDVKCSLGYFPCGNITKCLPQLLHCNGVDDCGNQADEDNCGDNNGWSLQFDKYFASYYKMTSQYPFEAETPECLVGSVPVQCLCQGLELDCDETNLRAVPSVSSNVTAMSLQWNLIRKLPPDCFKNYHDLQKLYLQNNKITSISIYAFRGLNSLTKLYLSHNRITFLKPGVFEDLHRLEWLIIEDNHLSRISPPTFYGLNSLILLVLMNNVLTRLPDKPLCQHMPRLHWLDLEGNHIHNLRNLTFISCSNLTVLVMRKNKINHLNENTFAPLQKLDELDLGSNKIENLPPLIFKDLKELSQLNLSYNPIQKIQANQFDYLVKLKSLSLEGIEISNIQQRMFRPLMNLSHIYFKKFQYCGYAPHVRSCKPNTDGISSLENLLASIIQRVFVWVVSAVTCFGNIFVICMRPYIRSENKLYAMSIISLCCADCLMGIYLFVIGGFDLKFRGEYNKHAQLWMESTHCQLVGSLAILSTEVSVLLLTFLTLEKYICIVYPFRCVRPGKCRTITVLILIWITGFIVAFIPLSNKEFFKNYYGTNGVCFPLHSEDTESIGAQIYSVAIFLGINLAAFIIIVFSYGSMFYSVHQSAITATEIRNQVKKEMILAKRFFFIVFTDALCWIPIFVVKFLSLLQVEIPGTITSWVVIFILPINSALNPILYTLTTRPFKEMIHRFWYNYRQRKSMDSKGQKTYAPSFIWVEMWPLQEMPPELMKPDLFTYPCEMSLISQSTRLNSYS
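Agonist response is measured as cAMP accumulation in an RXFP1-transfected HEK293T line under PDE4 inhibition. Values are scaled between buffer-only and 29 nM porcine relaxin, and EC50s come from standard Hill equation fits.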
gsp antag = qHTS for Antagonists of gsp, the Etiologic Mutation Responsible for Fibrous Dysplasia/McCune-Albright Syndrome: qHTS. gsp-mutant cells, cAMP HTRF, 30 min. Potency, µM (doses to about 76.9 µM), for the others: at the highest dose activity change, negative = inhibition, actives largely listed as inhibitors. 340,000 compounds, 0.4% hits. AID 624288, 2012; calls by dose curve; cell line not stated here;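 note: intracellular cAMP measured with PDE inhibitor Ro 20-1724 present during compound exposure; potency is the fitted concentration of half-maximal effect; % is set by controls: 0 for no effect and ±100 for the full control effect; nearly all actives have a fitted effect of over 65% in size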
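HTRF cAMP measurement after 30 min RT detection following 30 min, 37C compound treatment alongside […] (added as 300 uM solution) in G418-selected cells seeded at 2000/well and grown 16–24 h.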
RXFP1 antagonist = qHTS Assay for Antagonists of the Relaxin Receptor RXFP1 | Relaxin receptor 1 (Homo sapiens), Q9HBX9 | HEK293-RXFP1, relaxin-stimulated cAMP HTRF, 30 min; hits give low values | activity change, negative = inhibition, % at 57.5 µM | 350,000 compounds, 0.59% hits | AID 1259400, 2018;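 active = activity change of -60% or lower, but not beyond a set lower limit; inconclusive = change between -60% and -40%, or beyond the set limit; inactive = change above -40%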; note: % is set by controls: 0 for no effect and ±100 for the full control effect
gsp ag = qHTS for Agonist of gsp, the Etiologic Mutation Responsible for Fibrous Dysplasia/McCune-Albright Syndrome: qHTS; gsp mutant cells, cAMP HTRF, 30 min; Potency, µM (top dose mostly 76.9 µM), without a hit: top-dose activation (cAMP increase), most hits filed as activators; 340,000 compounds, 0.13% hits; AID 624287, 2012; active = well fitted activation curve with a large enough effect; inconclusive = small, poorly fitted or top-dose-only effect, or another doubt; inactive = no such curve, though single readings can be large or run the other way; cell line not stated here;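 note: phosphodiesterase inhibitor Ro 20-1724 added with compounds to block cAMP breakdown; potency is the fitted concentration of half-maximal effect; nearly all actives have a fitted effect of over 60% in size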
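Cells stably selected in G418 were plated at 2000/well, grown 16-24 hr, then given compounds in DMSO with the PDE inhibitor […] (300 uM solution added) for 30 min at 37C; cAMP was read by HTRF.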
The depositor's hits bear a star; u = inconclusive; x = not tested or not shown; ! = not confirmed by another sample; [ ] = another dose, or the depositor's remark. Shown are actives, neighbours in structure and some others; about 0.9% of the full set was active somewhere.

SMILES | RXFP1 agonist | gsp antag | RXFP1 antagonist | gsp ag
CC(C)N(Cc1ccccc1)C(=O)c1cc2ccc3cccnc3c2[nH]1 | 0% | x | -101* | x
Cc1cc(C)nc(SCc2cc(=O)c(OC(=O)c3ccc(Cl)c([N+](=O)[O-])c3)co2)n1 | 5% | 35µM* | -3 | -38%
CC(C)c1ccc(NC(=O)C(Cc2ccccc2)n2cccc2)cc1 (stereo unspecified) | 4% | x | -71* | x
Cn1c(=O)cc(SCC(=O)NCCCN2CCOCC2)c2ccccc21 | 12% | -2% | -1 | 22µM*
Cc1ccc(S(=O)(=O)N2CCN(C(=O)CN3C(=O)NC4(CCCCC4)C3=O)CC2)c(C)c1 | 1% | 9% | -61* | 8%[15.4 µM]
COc1ccc(N(C(=O)c2ccncc2)S(=O)(=O)c2ccc(Cl)cc2)cc1 | 3% | 50µM* | -23 | u
O=C(CSc1nc(=O)[nH]c2c1CCCC2)NCc1ccccc1Cl | 3% | x | -8 | x
CCc1ccccc1NC(=O)N1CCN(c2nnc(C)c3c(C)n(-c4ccccc4)nc23)CC1 | 0% | x | 1 | x
CCc1cc(/C(Cc2cscn2)=N\O)c(O)cc1O | 1% | 12% | 5 | 8%
COCC1CCN(C(=O)c2cc(COc3cccc4cnccc34)on2)CC1 | 0% | -22% | 5 | 36%
Cc1ccc(C)c(N2CCN(C(=O)C3CCN(c4nc5ccc(C)cc5[nH]4)CC3)CC2)c1 | 4% | x | -69* | x
COc1ccccc1CCNC(=O)c1ccc(OC)c(OC2CCN(C(C)C)CC2)c1 | 0% | 22% | -18 | -5%[15.4 µM]
Cn1cc(C(=O)Nc2ccc(F)c(Cl)c2)cn1 | 1% | 11% | -3 | 6%
Cc1cc(OC(C)C(=O)N2CCC(c3nc4ccccc4o3)CC2)ccc1Cl (stereo unspecified) | -1% | x | -62* | x
CC(C)N1CCC2(CC1)N=C(c1ccc3c(c1)OCO3)CC(c1cc(Cl)ccc1O)N2 (stereo unspecified) | 0% | -7% | -67* | 33%
Cc1cc(-c2ccccc2)nc(SCc2ccc(C(=O)O)cc2)n1 | 0% | 35µM* | -3 | -33%
CCOc1cccc(CNc2ccc(O)cc2)c1OCc1ccccc1Cl | -3% | -18% | -89*! | -14%
O=C(O)c1ccccc1C(=O)N1CCc2c([nH]c3ccccc23)C1C(F)(F)F (stereo unspecified) | 2% | -1% | -29 | 20%
Cc1nn(-c2ccc(F)cc2)c(Cl)c1/C=C(\CC(=O)O)c1nc2ccccc2s1 | 0% | 40µM* | 4 | 26%
CCOCC(=O)Nc1nc2ccc(OCC)cc2s1 | 0% | -9% | -4 | 3%
COc1ccc(-c2nc(NC(=O)c3ccc(OCC(=O)Nc4ccc(F)cc4)c(OC)c3)sc2C)cc1 | 28µM* | 47% | -18 | u
Cc1ccc(C(C)C)c(OCc2ccc(C(=O)N/N=C/c3ccc(O)cc3O)cc2)c1 | 0% | 3% | -15 | -4%
CC1(C)COCN1S(=O)(=O)c1ccc(C(=O)Nc2nnc(-c3ccc(Cl)s3)o2)cc1 | 0% | 32µM* | -12 | -1%
CC(C)CCNC(=O)c1ccc(Cn2c(=S)[nH]c3ccccc3c2=O)cc1 | 6% | 0% | -73* | -38%
C#CC(c1ccccc1)(c1ccccc1)n1ccnc1 | x | x | 10 | -7%
OCCN(CC(O)COc1ccccc1)CC(O)Cn1ccc2ccccc21 (stereo unspecified) | -1% | 11% | 5 | 7%
COc1ccc(S(=O)(=O)Nc2cccc(-c3ccc(N4CCCC4)nn3)c2)cc1F | 1% | x | -3 | x
COc1ccc2nc3oc(C(=O)Nc4cccc(C(F)(F)F)c4)cc3cc2c1 | 12% | x | 4 | x
CCc1cc2c(=O)nc3n(c2s1)Cc1ccccc1/C3=C(/O)c1cccc([N+](=O)[O-])c1 | u | 11% | 17 | 3.2µM*
